# Reference: PubChem BioAssay
# Values joined by “and” are separate entries in the source; they are usually repeats but may differ in a detail not shown here. Equal entries are not always repeated. Active and inactive are the calls of the source.
# Experiments:
# [1] = compound effects on lung adenocarcinoma cell viability – A549, calcein-AM fluorescence, 48 h, basal, profiling panel (AID 1162); conditions: higher = more signal
# [2] = compound effects on differentiated 3T3-L1 adipocyte viability – cell-based, 3T3-L1 adipocytes, calcein-AM fluorescence, 48 h, basal, profiling panel (AID 1163); conditions: 3T3-L1 adipocytes viability, higher = more signal
# [3] = compound effects on hepatocellular carcinoma cell viability – HepG2, calcein-AM fluorescence, 48 h, basal, profiling panel (AID 1164); conditions: higher = more signal
# [4] = compound effects on multiple myeloma cell viability – MM1S, calcein-AM fluorescence, 48 h, basal, profiling panel (AID 1165); conditions: higher = more signal
# [5] = calcein-AM signal in unstimulated myeloma cells – cell-based, calcein-AM fluorescence, 48 h, PK04 Diversity Set, profiling panel (AID 1166); conditions: RPMI8226 myeloma viability, higher = more signal;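 further: cells grown under basal conditions without added stimulus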
# [6] = JC-1 mitochondrial signal, unstimulated HepG2 cells – cell-based, JC-1 fluorescence, 24 h, 100 nL compound, profiling panel (AID 1167); conditions: HepG2 mitochondrial potential, higher = more signal
# [7] = JC-1 mitochondrial signal, unstimulated adipocytes – cell-based, JC-1 fluorescence, 3T3-L1 adipocytes, 24 h, 100 nL compound, profiling panel (AID 1168); conditions: JC-1 mitochondrial fluorescence, higher = more signal, called active from +8 up or from −8 down
# [8] = JC-1 mitochondrial signal, unstimulated myeloma cells – cell-based, JC-1 fluorescence, RPMI8226, 24 h, 100 nL compound, profiling panel (AID 1169); conditions: JC-1 mitochondrial potential fluorescence, higher = more signal
# [9] = JC-1 mitochondrial signal, unstimulated MM1S myeloma – cell-based, JC-1 fluorescence, 24 h, 100 nL compound, profiling panel (AID 1170); conditions: MM1S mitochondrial potential, higher = more signal
# [10] = resazurin metabolic signal in A549 cells – cell-based, resazurin fluorescence, 24 h, PK04 Diversity Set, profiling panel (AID 1171); conditions: A549 viability, higher = more signal, called active from +8 up or from −8 down
# Further: test concentration not given here.
Structure (SMILES),z-score [1],z-score [2],z-score [3],z-score [4],z-score [5],z-score [6],z-score [7],z-score [8],z-score [9],z-score [10]
C[C@@H]1CC[C@@H](C(=O)O)N[C@H]1c1ccc(-c2ccco2)cc1,1.11,-0.396,0.229,0.617,0.404,1.49,0.309 (inactive),-0.636,0.496,0.115 (inactive)
C=CCN(C(=O)C1N(CCCCCCO)C(=O)C2C(C(=O)O)C3C=CC21O3)c1ccc(OC)cc1 (stereo not given),1.37 and 0.282,0.743 and -0.0063,-0.46 and 0.428,0.315 and -1.1,0.432 and 0.269,0.113 and -0.546,0.74 (inactive) and 0.861 (inactive),-0.875 and -0.0778,1.02 and 1.2,1.09 (inactive) and 0.416 (inactive)
COC(=O)CC=C[C@@H](C)[C@@H](CO)NS(=O)(=O)c1ccc(C)cc1,-0.188 and 0.816,-0.466 and -0.0209,-0.252 and 0.461,-0.243 and 0.811,-0.101 and 0.667,-0.328 and 0.817,-0.0819 (inactive) and -0.161 (inactive),-0.827 and 0.601,-0.0943 and -0.285,0.827 (inactive) and -0.832 (inactive)
CC(CO)N1C(=O)[C@@H]2C3C(=O)OCCC=C[C@H]3OC23C=CCN(CCN2CCOCC2)C(=O)[C@@H]13 (stereo not given in full),-0.438 and -0.439,-0.465 and 0.0431,-1.36 and -0.421,0.19 and 0.248,-0.174 and -0.382,-0.41 and -1.09,-0.189 (inactive) and -0.818 (inactive),-0.00565 and 0.13,-0.137 and -0.0991,-0.298 (inactive) and 0.141 (inactive)
CCCNC(=O)OC[C@H]1O[C@H](CCON=C(C)CCN2CCc3nc(-c4ccccc4)c(-c4ccccc4)cc3C2)C=C[C@@H]1Oc1ccc(OC)cc1,1.18,0.723,0.27,-0.893,-0.794,4.79,-1.65 (inactive),0.179,0.483,0.444 (inactive)
C=CCN1C(=O)[C@]2(O[C@H](CCn3cc(CCO)nn3)[C@@H]([Si](C)(C)c3ccc(OC)cc3)[C@@H]2C)c2cc(N3C(=O)c4cccc5cccc3c45)ccc21,-3.83 and -4.13,-1.83 and -2.41,-4.65 and -4.73,-2.66 and -2.87,-4.33 and -4.37,-1.51 and 1.37,5.29 (inactive) and 4.16 (inactive),-0.877 and -0.786,-2.27 and -1.98,-6.11 (inactive)
C[N+](C)(C)CCCCNC(=O)[C@@H]1C[C@@H]2C(=O)N[C@@H](CCCC[N+](C)(C)C)C(=O)N2[C@@H]1c1cccc(OCCO)c1,0.901 and 1.05,0.462 and -0.276,-0.517 and 0.473,-0.531 and -0.212,-0.719 and -0.495,0.0138 and 1.44,-0.393 (inactive) and 0.547 (inactive),0.352 and -0.897,-0.218 and 0.26,-0.375 (inactive) and -0.0246 (inactive)
CC(C)=NO[C@@H](C)c1cc(-c2c(C)cc(C)cc2C)no1,-0.846,0.38,-0.242,-0.309,-0.416,-0.182,0.478 (inactive),-0.328,-0.39,0.0477 (inactive)
Cc1cc2c(nc1C)CCCN2CC(O)CN1CCCc2nc(-c3ccc(Br)cc3)ccc21 (stereo not given),-0.243 and -0.599,0.929 and 0.303,-0.749 and -0.129,0.916 and -1.24,-2.13 and -0.178,0.36 and 0.768,-0.855 (inactive) and -1.29 (inactive),0.144 and -0.0117,-0.488 and 0.538,-0.347 (inactive) and 0.0661 (inactive)
C=CCN(CCCCC)C(=O)C(c1cccs1)N(C(=O)/C=C\C(=O)O)c1ccc(CCO)cc1 (stereo not given),1.11 and 0.437,-4.27 and -0.651,0.877 and 1.59,1.78 and 1.21,-0.174 and 0.104,-0.087 and 0.966,-0.177 (inactive) and 0.506 (inactive),1.26 and -0.556,-0.138 and -0.377,-0.235 (inactive) and -0.813 (inactive)
CCOC(=O)C[C@H]1[C@H](OC(=O)c2ccccc2-c2ccccc2)[C@@H](NC(=O)Cc2ccc(OC)cc2)c2cc(OCCCO)ccc2N1C(=O)c1ccc2ccccc2n1,0.637 and 1.07,1.49 and 0.317,0.633 and 0.244,0.218 and 0.868,-0.765 and -0.644,3.65 and 1.61,0.611 (inactive) and 0.669 (inactive),0.257 and -0.354,0.82 and 0.248,1.26 (inactive) and 0.555 (inactive)
C=CCN(Cc1ccccc1)C(=O)C(c1cccs1)N(C(=O)/C=C\C(=O)O)c1c(Cl)cccc1CO (stereo not given),-0.159 and -0.34,0.036 and -0.0047,-0.876 and -0.217,1.21 and 1.6,1 and -0.538,-0.267 and -0.148,0.426 (inactive) and 0.223 (inactive),-0.917 and 0.247,-0.871 and -0.502,0.351 (inactive) and -0.519 (inactive)
C[N+](C)(C)CCCCCCNC(=O)[C@H]1C[C@H]2C(=O)N[C@@H](CCCC[N+](C)(C)C)C(=O)N2[C@H]1c1ccc(O)cc1,-0.512 and 0.597,0.222 and -0.596,-1.45 and -0.367,-0.602 and 0.494,-0.149 and -0.0976,-1.34 and -0.105,0.913 (inactive) and 0.345 (inactive),-0.169 and 0.432,-0.657 and -0.528,-0.673 (inactive) and -0.0771 (inactive)
CCOC(=O)c1ccc(NC(=O)O[C@H]2[C@H](OC(=O)Nc3ccccc3)[C@H](OC(=O)Nc3ccccc3)[C@@H](OC)O[C@@H]2CO)cc1,-0.299 and -1.3,0.207 and 0.7,-1.02 and -1.9,-1.08 and -3.02,-0.636 and -3.24,-0.171 and -1.02,1.31 (inactive) and -0.302 (inactive),-0.396 and -0.968,-0.45 and -1.27,-1.11 (inactive) and -3.2 (inactive)
